Measurements taken from PubChem BioAssay (Tox21).
Results filed as inconclusive are left out. Activity calls are given as the source filed them. Calls come from the whole dose curve.

The compounds below were run against 5-hydroxytryptamine receptor 2A (Homo sapiens) (UniProt P28223) (assay: 5-hydroxytryptamine receptor 2A (HTR2A) small molecule agonists, cell-based qHTS assay (AID 1963587; note: nearly all actives have a fitted effect of over 30% in size)). Conditions: HTR2A-CHO cells, calcium flux fluorescence, agonist mode; series mostly up to 76.8 µM; activation: at the top concentration.
Description: National Center for Advancing Translational Sciences [NCATS]
Division of Preclinical Innovation [DPI]
U.S. Environmental Protection Agency [EPA]
National Institutes of Environmental Health Sciences [NIEHS]
National Toxicology Program [NTP]
U.S. Food and Drug Administration [FDA]
The HTR2A receptor is a subtype of the 5-HT2 receptor that belongs to the serotonin receptor family and is a G protein-coupled receptor (GPCR). The HTR2A-CHO cell line stably expressing human 5-hydroxytryptamine receptor 2A (HTR2A) can be used for screening agonists of interactions between 5-HT2 and its ligands. The HTR2A-CHO calcium flux assay is a homogeneous fluorescence-based assay for detecting the intracellular calcium level using FDSS kinetic plate reader system.
HTR2A-CHO cells were dispensed at 2000 cells/3uL/well in 1536-well black-clear bottom plates using a Multidrop Dispenser. After the assay plates were incubated at a 37 C/5% CO2 incubator for 18 h, 3 uL of Dye Loading Buffer was transferred to the assay plate by a Flying Reagent Dispenser. The assay plates were incubated at 37 C for 1h. For agonist mode, 23 nL of compounds dissolved in DMSO, positive controls or DMSO only was transferred to the assay plate by a pin tool. The fluorescence intensity in the plates was measured using FDSS 7000EX kinetic plate reader for 2 min at 1 sec intervals.
% is set by controls: 0 for no effect and ±100 for the full control effect; potency is the fitted concentration of half-maximal effect.

Sequence of 5-hydroxytryptamine receptor 2A (Homo sapiens) (P28223 whole entry, looked up): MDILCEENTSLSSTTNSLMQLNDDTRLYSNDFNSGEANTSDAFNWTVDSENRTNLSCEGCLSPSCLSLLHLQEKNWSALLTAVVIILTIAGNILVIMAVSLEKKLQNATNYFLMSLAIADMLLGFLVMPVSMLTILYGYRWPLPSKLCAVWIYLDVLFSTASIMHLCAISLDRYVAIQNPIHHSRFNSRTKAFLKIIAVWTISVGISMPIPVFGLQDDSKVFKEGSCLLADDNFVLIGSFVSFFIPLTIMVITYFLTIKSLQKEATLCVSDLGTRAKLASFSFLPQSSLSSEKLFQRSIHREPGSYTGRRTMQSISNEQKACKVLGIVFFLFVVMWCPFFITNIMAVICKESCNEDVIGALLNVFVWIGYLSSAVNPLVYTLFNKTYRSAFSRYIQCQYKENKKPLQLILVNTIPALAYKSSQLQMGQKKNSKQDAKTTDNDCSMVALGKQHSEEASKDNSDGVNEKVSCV

Row | SMILES | activation | Potency
1 | COc1ccc(-c2ccc3cc(C(=O)O)ccc3c2)cc1C12CC3CC(CC(C3)C1)C2 | 1.98% [at 35.6 µM] (inactive) | –
2 | C=C(C)C(=O)OC | 0.123% (inactive) | –
3 | C=C[Si](OCC)(OCC)OCC | -1.53% (inactive) | –
4 | O=CC=C(c1ccccc1)c1ccccc1 | 22% (inactive) | –
5 | O=C(N/N=C/c1ccccc1O)c1ccncc1 | -9.14% [at 35.6 µM] (inactive) | –
6 | CCN(CC)C(=O)c1ccc(O)c(OC)c1 | 0.765% [at 35.6 µM] (inactive) | –
7 | Nc1ccc2c3c(cccc13)-c1ccccc1-2 | – | 24.8 µM (active)
8 | CN(C)c1ccc(C2(c3ccc(N(C)C)cc3)OC(=O)c3cc(N(C)C)ccc32)cc1 | -0.849% (inactive) | –
9 | CC(=O)OC/C=C(/C)CCC=C(C)C | -0.758% (inactive) | –
10 | CCCCCCC[N+](CC)(CC)CCCCc1ccc(Cl)cc1 | -11.6% [at 35.6 µM] (inactive) | –
11 | COC(C(=O)O)c1ccccc1 (stereo not given) | -3.08% (inactive) | –
12 | CCCCC(CC)COC(=O)c1ccccc1C(=O)O (stereo not given) | -11.4% (inactive) | –
13 | CCCCN(CCO)CCCC | -0.113% (inactive) | –
14 | CCCCNC(=S)NCCCC | -0.883% (inactive) | –
15 | CNS(=O)(=O)c1cc(C(=O)N2CCC(CCN3C4CCC3CC(n3c(C)nc5ccccc53)C4)(c3cccc(F)c3)CC2)c(Cl)cc1F (stereo not given) | 4.74% (inactive) | –
16 | CC(C)C1=CC2=CC[C@@H]3[C@](C)(CCC[C@@]3(C)C(=O)O)[C@H]2CC1 | -0.575% (inactive) | –
17 | O=C1CCCCCCCCCCCC(=O)OCCO1 | – | 5.49 µM (active)
18 | c1ccc2c(c1)ccc1c3ccccc3ccc21 | 3.72% [at 35.6 µM] (inactive) | –
19 | Cc1onc(-c2c(Cl)cccc2Cl)c1C(=O)N[C@@H]1C(=O)N2[C@@H]1SC(C)(C)[C@@H]2C(=O)O | -0.429% [at 35.6 µM] (inactive) | –
20 | C=C1CC[C@H]2C[C@@H]1C2(C)C | 3.08% (inactive) | –

Row | SMILES | activation | Potency
21 | CC(C)CCOC(=O)/C=C/c1ccccc1 | -0.0804% (inactive) | –
22 | OCCc1ccncc1 | 0.46% (inactive) | –
23 | C[Si](C)(C)O[Si](O)(O)O | 0.461% (inactive) | –
24 | CCCCOCCOCCOCCOCCO | 2.22% (inactive) | –
25 | COc1ccccc1OCC1CNC(=O)O1 (stereo not given) | 1.32% [at 35.6 µM] (inactive) | –
26 | O=C(/C=C/c1ccccc1)NCCO | – | 21.3 µM (active)
27 | CC(=O)NNC(C)=O | 1.64% (inactive) | –
28 | CC(C)OC(=O)c1cc(C(=O)OC(C)C)cc([N+](=O)[O-])c1 | 5.83% (inactive) | –
29 | O=C(Nc1ccccc1)c1cc(Cl)ccc1O | -9.31% (inactive) | –
30 | C=CC(=O)N1CCOCC1 | 0.347% (inactive) | –
31 | NC(=O)c1c(Cl)cccc1Cl | 2.53% (inactive) | –
32 | O=C(Nc1ccc(Cl)cc1)Nc1ccc(Cl)c(C(F)(F)F)c1 | 5.6% [at 35.6 µM] (inactive) | –
33 | O=C(Oc1cccc2cccnc12)c1ccccc1 | -6.23% [at 35.6 µM] (inactive) | –
34 | COC(=O)c1ccc(C(=O)OC)c(C(=O)OC)c1 | -5.28% (inactive) | –
35 | CCCOC(OCCC)OCCC | -1.07% (inactive) | –
36 | CCCC(=O)OCCC(C)CCC=C(C)C (stereo not given) | -2.85% (inactive) | –
37 | CC(C)(C)CC(C)(C)N | -2.39% (inactive) | –
38 | CO/N=C(/C(=O)N[C@@H]1C(=O)N2C(C(=O)O)=C(Cn3nnc(C)n3)CS[C@H]12)c1csc(N)n1 | -1.71% [at 35.6 µM] (inactive) | –
39 | CCOC(=O)/C=C/c1ccccc1 | -7.88% (inactive) | –
40 | CCCCCCCCCCCCCCCS(=O)(=O)Oc1ccccc1 | -2.84% [at 35.6 µM] (inactive) | –
